# ELG1 genotox = inducers of genotoxicity in HEK293T ELG1-luciferase cells | 330,000 compounds, 1.3% hits | HEK293T ELG1-luciferase reporter, luminescence, 16 h | AID 504466 | Potency, µM (series often up to 46 µM), for the others: at the highest dose activity change, positive = activation, most hits filed as activators; note: % of control where 0% means no effect; nearly all actives have a fitted effect of over 60% in size
#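 Luminescence read-out: rising ELG1-luciferase signal, reflecting elevated ELG1 protein under genetic stress, flags genotoxic compounds. Cells were treated for 16 hr at 37 °C before ONE-Glo detection.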
# FLuc counter = counter-screen for miR-21 project: firefly luciferase inhibitors or activators; purified FLuc, Km substrates, luminescence inhibition; AID 588342; P08659; 360,000 compounds, 6.9% hits; Potency, µM (highest dose often 57.5 µM), without a hit: at the highest dose activity change, negative = inhibition, usual class: inhibitors;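 note: plate controls were vehicle for no effect and reference inhibitor for full effect; nearly all actives have a fitted effect of over 55% in size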
# Target sequence (P08659 whole entry, looked up): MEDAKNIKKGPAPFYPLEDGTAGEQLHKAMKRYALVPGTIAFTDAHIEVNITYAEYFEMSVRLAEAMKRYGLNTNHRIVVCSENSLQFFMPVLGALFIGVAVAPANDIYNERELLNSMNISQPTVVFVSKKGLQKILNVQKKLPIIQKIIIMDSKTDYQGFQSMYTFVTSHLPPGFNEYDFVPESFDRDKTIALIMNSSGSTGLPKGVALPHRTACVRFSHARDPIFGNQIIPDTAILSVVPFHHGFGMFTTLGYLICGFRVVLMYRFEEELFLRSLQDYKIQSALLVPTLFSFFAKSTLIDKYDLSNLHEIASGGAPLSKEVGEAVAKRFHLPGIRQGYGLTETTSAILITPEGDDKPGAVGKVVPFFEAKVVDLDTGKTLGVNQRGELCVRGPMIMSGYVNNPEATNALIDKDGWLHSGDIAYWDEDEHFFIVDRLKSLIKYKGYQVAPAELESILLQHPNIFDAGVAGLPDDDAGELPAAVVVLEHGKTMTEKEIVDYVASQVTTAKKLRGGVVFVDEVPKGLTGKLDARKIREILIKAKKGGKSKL
#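 Purified P. pyralis luciferase, 10 nM final, with Km-level 10 uM D-luciferin and 10 uM ATP in 50 mM Tris acetate pH 7.5, 10 mM Mg acetate, 0.01% Tween-20, 0.05% BSA; 6-point qHTS titration about 60 µM downward; luminescence read.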
# Rab9 promoter act = Rab9 promoter activation; Huh7 Rab9 promoter-luciferase reporter, luminescence, 24 h; Potency, µM (doses to about 9.22 µM), inactives show at the top dose activation, negative = inhibition, most hits filed as activators; 320,000 compounds, 2.8% hits; AID 485297; note: % of control where 0% means no effect; nearly all actives have a fitted effect of over 60% in size
#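 Luminescence read-out: Huh7 cells stably expressing Rab9-luciferase, treated 24 h with compound at 37 °C, then lysed with luciferase reagent for 10 min at ambient before reading.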
# p53 reactivation = mutant p53 re-activation in reporter cells; Potency, µM (highest dose often 92.2 µM), inactives show at the highest dose activity change, positive = activation, hits mostly activators; H1299 p53-A138V BP100-luciferase reporter, luminescence, 24 h; 320,000 compounds, 0.063% hits; note: % of control where 0% means no effect; nearly all actives have a fitted effect of over 45% in size
#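 H1299 (p53-null), stable ts p53-A138V + BP100-Luc; 1000 cells/well, Opti-MEM/10% FBS; cpd 4 pt, 1:5; 24 h, 37 deg C, 5% CO2; detection reagent 10 min RT; luminescence.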
# SMN2 splice up = enhancers of SMN2 splice variant expression; 210,000 compounds, 2.8% hits; Potency, µM (highest dose often 46.1 µM), for the others: at the top dose activity change, positive = activation, hits mostly activators; HEK293 SMN2-luciferase splicing reporter, luminescence, 30-36 h; note: % of control where 0% means no effect; nearly all actives have a fitted effect of over 55% in size
#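 HEK293 cells carry an SMN2 […]–luciferase reporter in which exon 7 inclusion puts luciferase in frame. Cells were plated 10-12 h before compound addition, then incubated 30-36 h at 37C. ONE-Glo luminescence was read; sodium butyrate at 4.5 mM final served as control.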
# NPC1 promoter act = activates the NPC1 promoter; Huh7 NPC1 promoter luciferase reporter, 24 h; Potency, µM (highest dose often 9.22 µM), inactives show at the top dose activation, most hits filed as activators; 320,000 compounds, 2.4% hits; AID 485313; note: % of control where 0% means no effect; nearly all actives have a fitted effect of over 60% in size
#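 NPC1 promoter–luciferase Huh7 cells; 24 h compound; luminescence.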
# * hit, by the source's call; ? = inconclusive; · = no result given. A selection: hits, their analogues and other compounds. The true share with any hit is near 7.4%. Calls come from the whole dose curve; as a rule, active = well fitted curve in the direction sought with a large enough effect; inconclusive = small, poorly fitted or top-dose-only effect, or another doubt; inactive = no such curve, though single readings can be large; an effect the other way counts as inactive or inconclusive. Potency is the fitted concentration of half-maximal effect.
SMILES,ELG1 genotox,FLuc counter,Rab9 promoter act,p53 reactivation,SMN2 splice up,NPC1 promoter act
Brc1ccc(-c2cn3cccnc3n2)cc1,2.91µM*,8.49µM*,2.24µM*,?,7.94µM*,?
COC(=O)c1ccc(NC(=O)CN2C(=O)c3cccc4cccc2c34)cc1,·,2.2%,·,·,5.9%,·
CC(C)=CC(=O)Nc1ccc(OCc2ccccc2)cc1,?,13.5µM*,?,0.2%,17.2%,?
COc1ccc(S(=O)(=O)N2CCN(c3cnccn3)CC2)cc1OC,-3.0%,·,·,1.3%,·,·
O=C(N/N=C/c1ccc2ccccc2c1)c1ccc(COc2ccc3c(c2)CCC3)o1,?,2.69µM*,?,3.7%,?,?
CC(C)NC(=O)c1ccc(-c2ccccc2C(F)(F)F)o1,10.3%,?,24.9%,20.6%,?,22.4%
Cc1cc(C)n(-c2ncccc2[N+](=O)[O-])n1,-0.2%,0.9%,-4.7%,1.6%,·,-0.3%
Cc1ccc(Cl)cc1N1CCN(C(=O)c2ccc(NC(=O)c3nsc4ccccc34)cc2)CC1,·,6.01µM*,·,·,·,·
CCCCN(C(=O)c1cc2c(s1)CCC2)c1c(N)n(CCC)c(=O)[nH]c1=O,-0.6%,1.1%,-2.2%,10.1%,·,1.7%
O=C(Nc1cccnc1Cl)c1cc(-c2ccco2)on1,16.4µM*,5.36µM*,?,22.7%,-7.7%,4.7%
COc1ccc(-c2cc(=O)oc3c4c(ccc23)OCN(Cc2ccccc2)C4)cc1,·,-2.0%,·,·,-8.6%,·
CC(C)(C)C(=O)Nc1ccc(C(=O)COC(=O)C2CC2)cc1,10.8%,7.57µM*,3.55µM*,?,·,?
O=C(COc1ccc2c(c1)OCO2)Nc1nccs1,2.31µM*,1.69µM*,0.447µM*,17.7%,·,0.398µM*
Cc1ccc(-n2ncc3c(NC4CCCCCC4)ncnc32)cc1Cl,·,2.69µM*,·,·,·,·
O=C(N/N=C/c1ccccc1O)C1CC(=O)N(c2ccc(Cl)cc2)C1 (stereo not given),?,0.7%,-17.1%,31.6µM*,·,-45.8%
CC1CCN(S(=O)(=O)c2ccc3c(c2)N(CC(=O)NCC(C)c2ccccc2)C(=O)CO3)CC1 (stereo not given),·,-9.1%,·,·,-11.1%,·
Cn1cnc(S(=O)(=O)N2CCC(C(=O)Nc3ccc(OC(F)(F)F)cc3)CC2)c1,·,-1.3%,·,·,·,·
Cn1cc(C(=O)N/N=C/c2ccc3c(c2)OCO3)c2ccccc21,10.2%,8.49µM*,?,1.8%,·,?
CC(=O)COc1ccc2c3c(c(=O)oc2c1C)CCCCC3,7.31µM*,-17.8%,?,?,?,?
CCOc1ccc(-n2c(SCc3ccc(C(=O)OC)o3)nc3c([nH]c4ccccc43)c2=O)cc1,·,1.0%,·,·,·,·
Cc1ccc(CNC(=O)Nc2cccs2)cc1,14.3%,12µM*,?,?,15.8µM*,?
Cc1cccc(CCNC(=O)C2CCN(c3ncnc4c3nc3n4CCCCC3)CC2)c1,·,5.1%,·,·,·,·
O=C(O)c1ccc(N/N=C/c2c(F)cccc2Cl)cc1,0.291µM*,0.301µM*,1.26µM*,-11.8%,·,?
COC(=O)/C(=C\C(=O)c1ccccc1)Nc1cccc(C(F)(F)F)c1,2.6%,?,-19.5%,28.2µM*,-9.0%,?
O=C(Nc1cccnc1)Nc1ccc(F)c(Cl)c1,-8.2%,23.9µM*,11.6%,6.1%,·,11.8%
COc1ccc(/C=C(\C#N)c2nc(-c3cc4ccccc4oc3=O)cs2)cc1OC,·,-0.6%,·,·,-7.3%,·
C=Cc1ccc(Cn2c(C(=O)O)c(CNCc3ccccc3)c3ccc(OC)cc32)cc1,·,-7.8%,·,·,·,·
Cc1ccc(C(=O)c2oc3nc(C)cc(C)c3c2N)cc1,1.7%,13.5µM*,-10.1%,2.6%,-4.0%,-0.5%
c1ccc(-c2nn[nH]n2)cc1,0.4%,4.1%,-0.8%,0.6%,·,-1.6%

# High-throughput results (PubChem BioAssay)
